# Test results from the supplement of paper PMC8728848.
# The full list was thinned out, with the strongest signals kept by preference.
# B1: RetS (Pseudomonas aeruginosa), Q9HUV7 (protein)
# chain: MVRLRIAIGLLVSFLLLLLGPMSPAVADDAGVSSVPLQTTATTPSANQNWRLLRDESAQLRIADVLQRKEQFRPLAKRSFIFPASPQAVWLQVQLPAQKVPSWLWIFAPRVQYLDYYLVQDGQLVRDQHTGESRPFQERPLPSRSYLFSLPVDGKPMTLYVRMTSNHPLMAWFDQIDEAGLVGLEKPAYAFGMLLGGMLLLLMYNLIRFAYSRSASSLWLAAVHAALAVCAAANLGLVAFWLPGLKFNQSLTADLGALGAAVSLLWFACSFFRGTAESRLNRLLQGEALLILAVGAIIAFTQQLWFSWLIYLLVILSSLSVPLIAAWHWYRGYQPARLIVAGMIVFNAGFMVFLPVLFGTKQLDPGWLVLGVFSFATLAGLVLSVSLTERQRLIQQLNLQQRTSEAAHTAELQTKAEFLAKISHEIRTPMNGVLGMTELLLGTPLSAKQRDYVQTIHSAGNELLTLINEILDISKLESGQIELDEVQFDLNALIEDCLDIFRVKAEQQRIELISFTQPQVPRVIGGDPTRLRQVVLSLLDNAFKQTEEGEILLVVALDDQGETPRLRIAVQDSGHPFDAKEREALLTAELHSGDFLSASKLGSHLGLIIARQLVRLMGGEFGIQSGSSQGTTLSLTLPLDPQQLENPTADLDGPLQGARLLVVDDNETCRKVLVQQCSGWGLNVSAVSSGKEALAQLRTKAHLREYFDVVLLDQDMPGMTGMQLAAKIKEDPNLNHDILLIMLTGISNAPSKIIARNAGIKRILAKPVAGYTLKATLADELAQRGVSGVTNYLQPAKEAQAPSLPSDFRILVAEDNSISTKVIRGMLNKLNLQPDTASNGQEALSAMKATQYDLVLMDCEMPVLDGFSATEQLRAWEAHEQRPHTPVVALTAHILSEHKERARLVGMDGHMAKPVELSQLRELIAYWVGERDRRRQGDALPS
# Legend:
# Assay in all cases: glycan array binding signal (z-score within array); higher = stronger binding
# Conditions in all cases: glycan notation: IUPAC condensed, linker removed
# [1] = target: Fuc(a1-2)Gal
# Procedure, shortened: (§1)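 From the Consortium for Functional Glycomics database, 3228 arrays were curated, keeping only those whose protein sequence was available. Binding is given as a within-array Z-score averaged across arrays sharing a protein sequence and across linkers. Negative Z-scores can be read as non-binding.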
# [2] = target: Fuc(a1-2)Gal(b1-4)GlcNAc(b1-3)[Fuc(a1-2)Gal(b1-4)GlcNAc(b1-6)]GalNAc
# Procedure, shortened: as §1
# [3] = target: Fuc(a1-2)Gal(b1-4)[Fuc(a1-3)]GlcNAc(b1-3)GalNAc
# Procedure, shortened: as §1
# [4] = target: Fuc(a1-2)[Gal(a1-3)]Gal(b1-3)GlcNAc(b1-2)Man(a1-3)[Fuc(a1-2)[Gal(a1-3)]Gal(b1-3)GlcNAc(b1-2)Man(a1-6)]Man(b1-4)GlcNAc(b1-4)[Fuc(a1-6)]GlcNAc
# Procedure, shortened: as §1
# [5] = target: Fuc(a1-2)[GalNAc(a1-3)]Gal(b1-3)GalNAc(a1-3)[Fuc(a1-2)]Gal(b1-4)GlcNAc
# Procedure, shortened: as §1
# [6] = target: Fuc(a1-3)[Gal(b1-4)]GlcNAc(b1-4)Gal(b1-4)[Fuc(a1-3)]GlcNAc(b1-4)Gal(b1-4)[Fuc(a1-3)]GlcNAc
# Procedure, shortened: as §1
# [7] = target: Gal(a1-4)Gal(b1-3)GlcNAc(b1-2)Man(a1-3)[Gal(a1-4)Gal(b1-3)GlcNAc(b1-2)Man(a1-6)]Man(b1-4)GlcNAc(b1-4)GlcNAc
# Procedure, shortened: as §1
# [8] = target: Gal(a1-4)Gal(b1-4)Glc
# Procedure, shortened: as §1
# [9] = target: Gal(a1-4)Gal(b1-4)GlcNAc(b1-2)Man(a1-3)[Gal(a1-4)Gal(b1-4)GlcNAc(b1-2)Man(a1-6)]Man(b1-4)GlcNAc(b1-4)GlcNAc
# Procedure, shortened: as §1
# [10] = target: Gal(b1-3)[Fuc(a1-4)]GlcNAc(b1-2)Man(a1-3)[Gal(b1-3)[Fuc(a1-4)]GlcNAc(b1-2)Man(a1-6)]Man(b1-4)GlcNAc(b1-4)[Fuc(a1-6)]GlcNAc
# Procedure, shortened: as §1
# [11] = target: Gal(b1-3)[Fuc(a1-4)]GlcNAc(b1-3)Gal(b1-4)GlcNAc
# Procedure, shortened: as §1
# [12] = target: Gal(b1-4)Gal
# Procedure, shortened: as §1
# [13] = target: Gal(b1-4)GlcNAc(b1-2)[Gal(b1-4)GlcNAc(b1-4)]Man(a1-3)[Gal(b1-4)GlcNAc(b1-2)[Gal(b1-4)GlcNAc(b1-6)]Man(a1-6)]Man(b1-4)GlcNAc(b1-4)GlcNAc
# Procedure, shortened: as §1
# [14] = target: Gal(b1-4)GlcNAc(b1-3)[Gal(b1-4)GlcNAc(b1-6)]Gal(b1-4)GlcNAc
# Procedure, shortened: as §1
# [15] = target: GalNAc(a1-3)Fuc(a1-2)Gal(b1-4)GlcNAc(b1-3)[GalNAc(a1-3)Fuc(a1-2)Gal(b1-4)GlcNAc(b1-6)]GalNAc
# Procedure, shortened: as §1
# [16] = target: GalNAc(a1-3)GalNAc
# Procedure, shortened: as §1
# [17] = target: GalNAc(b1-3)Gal
# Procedure, shortened: as §1
# [18] = target: Glc(a1-4)Glc(a1-4)Glc(a1-4)Glc
# Procedure, shortened: as §1
# [19] = target: Glc(a1-6)Glc(a1-6)Glc(a1-6)Glc
# Procedure, shortened: as §1
# [20] = target: GlcNAc(a1-4)Gal(b1-4)GlcNAc(b1-3)Gal(b1-4)Glc
# Procedure, shortened: as §1
# [21] = target: GlcNAc(a1-4)Gal(b1-4)GlcNAc(b1-3)Gal(b1-4)GlcNAc
# Procedure, shortened: as §1
# [22] = target: GlcNAc(a1-4)Gal(b1-4)GlcNAc(b1-3)Gal(b1-4)[Fuc(a1-3)]GlcNAc(b1-3)Gal(b1-4)[Fuc(a1-3)]GlcNAc
# Procedure, shortened: as §1
# [23] = target: GlcNAc(b1-2)Gal(b1-3)GalNAc
# Procedure, shortened: as §1
# [24] = target: GlcNAc(b1-2)Man(a1-3)[GlcNAc(b1-2)Man(a1-6)]Man(b1-4)GlcNAc(b1-4)GlcNAc
# Procedure, shortened: as §1
# [25] = target: GlcNAc(b1-2)[GlcNAc(b1-4)]Man(a1-3)[GlcNAc(b1-2)Man(a1-6)]Man(b1-4)GlcNAc(b1-4)GlcNAc
# Procedure, shortened: as §1
# [26] = target: GlcNAc(b1-3)Gal(b1-4)Glc
# Procedure, shortened: as §1
# [27] = target: GlcNAc(b1-3)GalNAc
# Procedure, shortened: as §1
# [28] = target: GlcNAc(b1-4)GlcNAc(b1-4)GlcNAc(b1-4)GlcNAc(b1-4)GlcNAc(b1-4)GlcNAc
# Procedure, shortened: as §1
# [29] = target: Man(a1-2)Man(a1-3)Man
# Procedure, shortened: as §1
# [30] = target: Man(a1-2)Man(a1-3)[Man(a1-6)]Man(a1-6)[Man(a1-2)Man(a1-3)]Man(b1-4)GlcNAc(b1-4)GlcNAc
# Procedure, shortened: as §1
# [31] = target: Neu5Ac(a2-3)Gal(b1-3)GlcNAc(b1-3)GalNAc
# Procedure, shortened: as §1
# [32] = target: Neu5Ac(a2-3)Gal(b1-4)GlcNAc(b1-3)Gal(b1-4)GlcNAc(b1-3)Gal(b1-4)GlcNAc
# Procedure, shortened: as §1
# [33] = target: Neu5Ac(a2-3)Gal(b1-4)GlcNAc(b1-6)[Gal(b1-3)]GalNAc
# Procedure, shortened: as §1
# [34] = target: Neu5Ac(a2-3)Gal(b1-4)[Fuc(a1-3)]GlcNAc(b1-3)Gal
# Procedure, shortened: as §1
# [35] = target: Neu5Ac(a2-3)Gal(b1-4)[Fuc(a1-3)]GlcNAc(b1-3)Gal(b1-4)GlcNAc
# Procedure, shortened: as §1
# [36] = target: Neu5Ac(a2-3)Gal(b1-4)[Fuc(a1-3)]GlcNAc(b1-3)GalNAc
# Procedure, shortened: as §1
# [37] = target: Neu5Ac(a2-3)Gal6S(b1-4)[Fuc(a1-3)]GlcNAc
# Procedure, shortened: as §1
# [38] = target: Neu5Ac(a2-6)Gal(b1-4)GlcNAc6S
# Procedure, shortened: as §1
# [39] = target: Neu5Ac(a2-8)Neu5Ac(a2-3)[GalNAc(b1-4)]Gal(b1-4)Glc
# Procedure, shortened: as §1
# [40] = target: Neu5Ac(a2-8)Neu5Ac(a2-8)Neu5Ac(a2-3)[GalNAc(b1-4)]Gal(b1-4)Glc
# Procedure, shortened: as §1
binder,measurement,setting,value
B1,glycan array binding signal (z-score),[1],1.84
same,glycan array binding signal (z-score),[2],0.163
same,glycan array binding signal (z-score),[3],1.16
same,glycan array binding signal (z-score),[4],2.79
same,glycan array binding signal (z-score),[5],0.731
same,glycan array binding signal (z-score),[6],-0.414
same,glycan array binding signal (z-score),[7],5.23
same,glycan array binding signal (z-score),[8],-0.16
same,glycan array binding signal (z-score),[9],3.05
same,glycan array binding signal (z-score),[10],-0.397
same,glycan array binding signal (z-score),[11],0.071
same,glycan array binding signal (z-score),[12],3.18
same,glycan array binding signal (z-score),[13],0.39
same,glycan array binding signal (z-score),[14],-1.17
same,glycan array binding signal (z-score),[15],1.02
same,glycan array binding signal (z-score),[16],-0.917
same,glycan array binding signal (z-score),[17],-0.593
same,glycan array binding signal (z-score),[18],-0.095
same,glycan array binding signal (z-score),[19],-0.394
same,glycan array binding signal (z-score),[20],0.236
same,glycan array binding signal (z-score),[21],6.62
same,glycan array binding signal (z-score),[22],4.27
same,glycan array binding signal (z-score),[23],-0.622
same,glycan array binding signal (z-score),[24],0.152
same,glycan array binding signal (z-score),[25],-0.599
same,glycan array binding signal (z-score),[26],2.75
same,glycan array binding signal (z-score),[27],-0.143
same,glycan array binding signal (z-score),[28],0.22
same,glycan array binding signal (z-score),[29],-1.17
same,glycan array binding signal (z-score),[30],0.409
same,glycan array binding signal (z-score),[31],-0.17
same,glycan array binding signal (z-score),[32],0.517
same,glycan array binding signal (z-score),[33],-0.343
same,glycan array binding signal (z-score),[34],-0.075
same,glycan array binding signal (z-score),[35],1.76
same,glycan array binding signal (z-score),[36],3.56
same,glycan array binding signal (z-score),[37],-0.246
same,glycan array binding signal (z-score),[38],0.369
same,glycan array binding signal (z-score),[39],0.67
same,glycan array binding signal (z-score),[40],0.181
